# Screening data deposited in PubChem by National Center for Advancing Translational Sciences (NCATS).
# In the library only some 0.89% were active in any assay of this set; here they are far more common.
# L3MBTL1 inh-1 = blocks human L3MBTL1; Q9Y468; Potency, µM (top dose mostly 57.1 µM), usual class: inhibitors; 0.66% of 230,000 active; AlphaScreen L3MBTL1–H3K9me1 peptide binding; further: nearly all actives have a fitted effect of over 60% in size
#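 AlphaScreen proximity signal between nickel-chelate acceptor and streptavidin donor beads (final 10 ug/mL) reports binding of 50 nM L3MBTL1 to 75 nM biotin-H3 K9me1 peptide; complex incubated with compounds 30 min at room temperature; cefsulodin titration as control.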
# Six1-Eya2 blk = Six1/Eya2 interaction inhibition | AlphaScreen GST-Six1/His-Eya2 binding, biochemical; hits give low values | activity change, % (concentration not given with the values) | 0.56% of 360,000 active | AID 651725; in the data active means activity change below about -65%; inconclusive means mostly about -30% to -63%
#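 Homogeneous AlphaScreen proximity assay pairing GST-Six1 with His-tagged Eya2 (added as 5X mix: 250 nM and 500 nM) in 50 mM Tris pH 8.0, 300 mM NaCl, 1 mM TCEP. Glutathione donor and nickel acceptor beads; 1 h, 37 °C, dark.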
# CtBP-E1A blk = blocks the CtBP interaction with E1A | activity change, % (test concentration not listed) | 0.49% of 340,000 active | AlphaScreen GST-E1A/His-CtBP binding, 1536-well; hits give low values; in the data active means activity change below about -65%; inconclusive means mostly about -30% to -63%
#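 Homogeneous bead-based format: GST-tagged E1A captured on glutathione donor beads, His-tagged CtBP on nickel acceptor beads; compounds precede bead addition by 2 h at 37 °C.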
# Eya2 phos inh = inhibitors of human Eya2 phosphatase activity. O00167. recombinant Eya2, OMFP fluorescence dephosphorylation (OMFP is methylfluorescein phosphate). AID 488837. 0.006% of 330,000 active. Potency, µM (titrated, usually from 76.9 µM), most hits filed as inhibitors
#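 Eya2 protein (added as 0.2 uM solution) was preincubated with compound for 10 min at ambient temperature in 50 mM HEPES pH 7.5, 50 mM NaCl, 5 uM MgCl2, 0.05% BSA, 1 mM DTT. OMFP (added at 50 uM) then reacted 10 min; fluorescence read at 485/525 nm.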
# CBFb-RUNX1 inh = inhibitors of human CBF-beta and RUNX1 interaction. Potency, µM (doses to about 59.8 µM), most hits filed as inhibitors. AlphaScreen CBFb-His/RUNX1-biotin binding, biochemical. 230,000 tested, under 10 active
#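 AlphaScreen binding: CBFb-His and RUNX1-biotin (30 nM each) preincubated 20 min, compound added for 15 min, then nickel and streptavidin beads for 90 min, all at room temperature. Disruption of the interaction by any mechanism counts as activity.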
# MBNL1-CUG inh = MBNL1-poly(CUG) RNA binding inhibition | Q9NR56 | TR-FRET MBNL1-His/biotin-(CUG)12 binding, 665/545 ratio | Potency, µM (titrated, usually from 57.5 µM), most hits filed as inhibitors | 0.036% of 280,000 active | AID 2675; active means well fitted inhibition curve with a large enough effect in the signal ratio, with a control signal flat, not every such curve was filed as active; inconclusive means small, poorly fitted or top-dose-only effect, or effect the other way, or a change in a side signal; inactive means no such curve, though single readings can be large or run the other way; the % refers to the signal ratio
# Target sequence (Q9NR56 whole entry, looked up): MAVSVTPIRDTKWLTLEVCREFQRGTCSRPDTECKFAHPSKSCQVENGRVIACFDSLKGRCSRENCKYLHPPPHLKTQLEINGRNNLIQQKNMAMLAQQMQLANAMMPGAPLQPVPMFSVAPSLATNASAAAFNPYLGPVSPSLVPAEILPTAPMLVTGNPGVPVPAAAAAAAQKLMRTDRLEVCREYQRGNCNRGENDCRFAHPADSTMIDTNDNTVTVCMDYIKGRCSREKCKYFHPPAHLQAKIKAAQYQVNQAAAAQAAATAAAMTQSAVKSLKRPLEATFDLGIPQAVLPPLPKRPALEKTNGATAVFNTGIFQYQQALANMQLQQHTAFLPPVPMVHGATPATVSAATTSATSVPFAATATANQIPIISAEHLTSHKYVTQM
#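 Compounds (final 92 nM to 58 uM) are added to His-tagged MBNL1 and biotin-(CUG)12, then terbium anti-His antibody and streptavidin-XL665 (5 nM final). After 60 min at room temperature, the 665/545 nm ratio is read.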
# L3MBTL1 inh-2 = L3MBTL1 binding inhibition validated; Potency, µM, most hits filed as inhibitors; L3MBTL1 methyl-lysine binding inhibition, biochemical qHTS; 91% of 500 active; shares compounds with L3MBTL1 inh-1; further: nearly all actives have a fitted effect of over 70% in size
# L3MBTL1 ctr = interferes with AlphaScreen signal in L3MBTL1 counterscreen; AID 602224; Potency, µM (series often up to 57.1 µM), most hits filed as inhibitors; shares compounds with L3MBTL1 inh-1; 500 tested, under 10 active; AlphaScreen counterscreen, signal inhibition
# A number is an active result; - = inactive; ? = inconclusive; . = not tested or not shown; [ ] = another dose, or the depositor's remark. Unless noted, the call rests on the fitted dose curve; in most records, active means well fitted curve in the direction sought with a large enough effect; inconclusive means small, poorly fitted or top-dose-only effect, or another doubt; inactive means no such curve, though single readings can be large; an effect the other way counts as inactive or inconclusive.
SMILES,L3MBTL1 inh-1,Six1-Eya2 blk,CtBP-E1A blk,Eya2 phos inh,CBFb-RUNX1 inh,MBNL1-CUG inh,L3MBTL1 inh-2,L3MBTL1 ctr
Cc1ccc(/C=c2\sc3nc(-c4ccco4)nn3c2=O)o1,7.9µM,-,-,-,.,-,17,-
CCOc1cc(N2CCOCC2)c(OCC)cc1NC(=O)C(C)C,.,-,-,-,-,-,.,.
COc1ccc(C2=Nn3c(nnc3-c3ccccn3)SC2)cc1OC,25µM,-77,-82,-,-,?,?,-
Cc1ccc(OCC(=O)c2c(N)n(C)c(=O)n(C)c2=O)c([N+](=O)[O-])n1,7.9µM,?,-,-,.,.,0.84,?
COc1cc(/C=C2\CCc3c2nc2ccccc2c3C(=O)O)cc(OC)c1OC,4µM,-,.,-,.,.,1.5,-
O=C1CCCC(O)=C1Sc1ccccc1C(=O)O,15.8µM,-,.,-,?,-,2.38,?
COc1ccc(Cn2c(C)nc3c(c2=O)c2nc4ccccc4nc2n3Cc2ccco2)cc1,.,-,-,.,.,.,.,.
CC1CCC2(CC1)NC(=O)N(CC(=O)Nc1sc3c(c1C(N)=O)CCC3)C2=O (stereo not drawn),28µM,-,-,-,.,-,3.8,-
Cn1c2ccc(F)cc2c2nnc(SCC(=O)Nc3cccc(O)c3)nc21,-,-,?,-,.,?,.,.
Cc1c(C(N)=O)sc2ncn(CC(=O)N(C)C3CCCCC3)c(=O)c12,.,-,-,-,.,-,.,.
O=C(CN1CCN(Cc2ccccc2)CC1)Nc1ccc([N+](=O)[O-])cc1C(=O)Nc1ccccc1F,-,-,.,-,-,.,.,.
COc1cc(/C=C2\CCCc3c2nc2ccccc2c3C(=O)O)cc(Br)c1O,.,?,?,-,.,?,.,.
O=C1NC(=Nc2ccc(O)cc2)S/C1=C\C=C\c1ccco1,16µM,-,-,-,?,.,13,-
Cc1c(O)c2ccccc2n(-c2ccccc2)c1=O,.,-,-,.,.,.,.,.
c1coc(-c2nc3ccccc3nc2-c2ccco2)c1,32µM,-,-,-,-,?,?,-
COc1ccc(OC)c(N2C(=O)[C@@H]3C(c4ccccc4Cl)=NO[C@@H]3C2=O)c1,3.5µM,-,-,-,.,-,3,-
c1ccc2c(c1)OCC(c1nn3c(Cn4nnc5ccccc54)nnc3s1)O2 (stereo not drawn),35µM,-,-,-,-,-,?,-
Cc1ccc(S(=O)(=O)NC(=O)NC2=NC(C)(C)N(c3ccc(Cl)c(Cl)c3)C(N)=N2)cc1,.,-,-,.,.,.,.,.
CCOc1ccc(/C=N/NC(=O)C(=O)N2CCCCCC2)c2ccccc12,.,-,-,-,.,?,.,.
O=C(Nc1nc2c(Br)cccc2s1)C1CC1,-,-,-,-,.,-,.,.
COc1ccc(C2=Nn3c(nnc3-c3ccc(OC)cc3)SC2)cc1,-,-,-,-,-,-,.,.
O=C(NCc1ccco1)c1ccc(Cl)c(S(=O)(=O)Nc2ccccc2)c1,-,-,-,-,-,-,.,.
CCCN(C(=O)c1cc2c(s1)CCC2)c1c(N)n(Cc2ccccc2)c(=O)[nH]c1=O,18µM,-,-,-,?,.,5.3,-
COc1ccc(Cc2nnc(NC(=O)Cc3cccs3)s2)cc1OC,6.3µM,-,-,-,?,-,11,-
O=C(Cc1ccc(S(=O)(=O)N2CCOCC2)s1)Nc1nc2c(s1)CCCC2,11µM,-,-,-,.,-,6.7,-
SMILES,L3MBTL1 inh-1,Six1-Eya2 blk,CtBP-E1A blk,Eya2 phos inh,CBFb-RUNX1 inh,MBNL1-CUG inh,L3MBTL1 inh-2,L3MBTL1 ctr
O=C(CSc1cccc2cccnc12)Nc1ccc(S(=O)(=O)N2CCOCC2)cc1,22µM,-88,-93,-,-,?,?,?
COc1ccccc1N1CCN(C(=O)c2ccc3nc(-c4ccco4)c(-c4ccco4)nc3c2)CC1,28µM,-,-,-,?,?,19,-
ON(CCc1ccccn1)CCc1ccccn1,.,?,-,.,.,.,.,.
Cc1ccc(C(=O)NCCc2c[nH]c3ccccc23)s1,.,-,-,-,.,-,.,.
CC(C)CC(N)c1csc(Nc2ccc(S(C)(=O)=O)cc2)n1 (stereo not drawn),.,-,-,.,.,.,.,.
CCN=C1S/C(=C\c2ccc(-c3cccc(C(=O)O)c3)o2)C(=O)N1CC,40µM,-,-,-,-,-,24,-
CCc1noc(C)c1C(=O)NNC(=O)c1cc(OC)cc(OC)c1,-,-,-,-,.,.,.,.
COc1ccc(C(=O)NCCS(=O)(=O)N2CCc3ccccc3C2)cc1,-,-,-,-,.,.,.,.
COc1ncccc1C(=O)N1CCCC(C(=O)Nc2cccc(-c3ccc(F)cc3)c2)C1 (stereo not drawn),.,-,-,.,.,.,.,.
C=CCOC(=O)C(C(C)=O)C(NC(=O)OC)c1ccc2ccccc2c1 (stereo not drawn),.,.,.,.,-[13.1 µM],.,.,.
COc1ccc(C(=O)C(C)C(C)=O)c(OCc2ccccc2)c1OC (stereo not drawn),.,-,-,.,.,.,.,.
COCCCN(C(=O)c1cc(-c2ccco2)nc2ccccc12)c1c(N)n(Cc2ccccc2)c(=O)[nH]c1=O,32µM,-,-,-,.,.,19,-
COc1ccc(N2CCN(c3ccc(C(=O)O)cc3[N+](=O)[O-])CC2)cc1,.,-,-,-,.,?,.,.
CCCCN(C(=O)c1cccc(-n2cccc2)c1)c1c(N)n(CCC)c(=O)[nH]c1=O,14µM,-,-,-,.,.,9.5,-
O=C(CSc1ccccn1)Nc1ccc2c(c1)C(=O)c1ccccc1C2=O,-,-,-,-,-,?,.,.
N#C/C(=C\c1ccc(O)c(O)c1)C(=O)c1ccc(O)c(O)c1,0.501µM,-,-,-,.,?,0.0752,?
CCC1(C)Cc2[nH]c(=O)c(C#N)cc2CO1 (stereo not drawn),.,-,-,-,-,-,.,.
COc1ccc(C(C(=O)NC(C)(C)C)N(C(=O)CNC(=O)c2cccs2)c2cccnc2)cc1OC (stereo not drawn),.,-,-,-,.,-,.,.
CCc1ccc(/C(C)=N/NC(=O)c2ccccn2)cc1,-,-,-,-,-,-,.,.
CCOc1ccc(OCCCC(=O)N2CCN(S(=O)(=O)c3ccc(Cl)cc3)CC2)cc1,32µM,-,-,-,.,.,27,-
O=C(Cn1nnc2ccccc2c1=O)N[C@@H](Cc1ccccc1)C(=O)O,-,-,-,-,-,-,.,.
CCCN(C(=O)c1cccc(-n2cccc2)c1)c1c(N)n(Cc2ccccc2)c(=O)[nH]c1=O,10µM,-,-,-,.,.,4.7,-
